# Reference: PubChem BioAssay AID1159580 (chemical genetic matrix, 2015)
# Values joined by “and” are separate entries in the source; they are usually repeats but may differ in a detail not shown here. Equal entries are not always repeated. Screen size: about 5,500 compounds; about 2,000 (36%) were called active. About 18% were inconclusive and are not listed. No stated cut-off is given here; in the data, active means normalized growth mostly below about 0.91 (no sharp cut-off); inconclusive means no clear call, values can overlap the other calls; inactive means mostly above about 0.92. The list shows a part of the results.
# Assay: chemical genetic growth profiling, strain panel (AID 1159580);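 further: tested at 20 µM; growth read once vehicle control cultures reached saturation at 30 °C; 1 = growth at the plate median or of vehicle wells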
# Settings: S. cerevisiae deletion strains, growth OD
structure (smiles),measurement,setting,value
CO[C@H]1CC(O[C@@H]2/C(C)=C/C[C@@H]3C[C@@H](C[C@]4(CC[C@H](C)[C@@H](C5CCCCC5)O4)O3)OC(=O)[C@@H]3C=C(C)/C(=N\O)[C@H]4OC/C(=C\C=C\[C@@H]2C)[C@]43O)O[C@@H](C)C1O (some centres undefined),normalized growth,"locus YAL013W, strain DEP1, stronger effect = lower value",0.956 (inactive)
same,normalized growth,"locus YAL021C, strain ccr4, stronger effect = lower value",1.09 (inactive)
same,normalized growth,"locus YAL026C, strain drs2, stronger effect = lower value",1.02 (inactive)
same,normalized growth,"locus YAL030W, strain snc1, stronger effect = lower value",1.02 (inactive)
same,normalized growth,"locus YBL061C, strain skt5, stronger effect = lower value",0.989 (inactive)
same,normalized growth,"locus YBR009C, strain hhf1, stronger effect = lower value",1.03 (inactive)
same,normalized growth,"locus YBR021W, strain FUR4, stronger effect = lower value",0.952 (inactive)
same,normalized growth,"locus YBR023C, strain chs3, stronger effect = lower value",0.991 (inactive)
same,normalized growth,"locus YBR171W, strain sec66, stronger effect = lower value",0.988 (inactive)
same,normalized growth,"locus YBR229C, strain ROT2, stronger effect = lower value",0.992 (inactive)
same,normalized growth,"locus YBR231C, strain swc5, stronger effect = lower value",0.877 (active)
same,normalized growth,"locus YBR279W, strain paf1, stronger effect = lower value",1.01 (inactive)
same,normalized growth,"locus YCL011C, strain gbp2, stronger effect = lower value",1 (inactive)
same,normalized growth,"locus YCL016C, strain dcc1, stronger effect = lower value",1.01 (inactive)
same,normalized growth,"locus YCL029C, strain bik1, stronger effect = lower value",0.984 (inactive)
same,normalized growth,"locus YCL061C, strain MRC1, stronger effect = lower value",1.02 (inactive)
same,normalized growth,"locus YCL069W, strain vba3, stronger effect = lower value",1.02 (inactive)
same,normalized growth,"locus YCR088W, strain abp1, stronger effect = lower value",1.02 (inactive)
same,normalized growth,"locus YDL005C, strain med2, stronger effect = lower value",1.02 (inactive)
same,normalized growth,"locus YDL035C, strain GPR1, stronger effect = lower value",0.949 (inactive)
same,normalized growth,"locus YDL040C, strain nat1, stronger effect = lower value",1.02 (inactive)
same,normalized growth,"locus YDL074C, strain BRE1, stronger effect = lower value",0.979 (inactive)
same,normalized growth,"locus YDL101C, strain DUN1, stronger effect = lower value",0.979 (inactive)
same,normalized growth,"locus YDL134C, strain PPH21, stronger effect = lower value",0.96 (inactive)
same,normalized growth,"locus YDL185W, strain tfp1, stronger effect = lower value",0.0713 (active)
same,normalized growth,"locus YDL192W, strain arf1, stronger effect = lower value",0.989 (inactive)
same,normalized growth,"locus YDR001C, strain nth1, stronger effect = lower value",1.01 (inactive)
same,normalized growth,"locus YDR069C, strain doa4, stronger effect = lower value",1 (inactive)
same,normalized growth,"locus YDR101C, strain arx1, stronger effect = lower value",0.998 (inactive)
same,normalized growth,"locus YDR137W, strain rgp1, stronger effect = lower value",0.39 (active)
same,normalized growth,"locus YDR150W, strain NUM1, stronger effect = lower value",0.984 (inactive)
same,normalized growth,"locus YDR159W, strain sac3, stronger effect = lower value",0.756 (active)
same,normalized growth,"locus YDR162C, strain NBP2, stronger effect = lower value",0.928 (inactive)
same,normalized growth,"locus YDR195W, strain ref2",0.883 (inactive)
same,normalized growth,"locus YDR297W, strain sur2, stronger effect = lower value",1.02 (inactive)
same,normalized growth,"locus YDR318W, strain mcm21, stronger effect = lower value",0.992 (inactive)
same,normalized growth,"locus YDR334W, strain swr1, stronger effect = lower value",1.02 (inactive)
same,normalized growth,"locus YDR335W, strain msn5, stronger effect = lower value",0.982 (inactive)
same,normalized growth,"locus YDR388W, stronger effect = lower value",0.991 (inactive)
same,normalized growth,"locus YDR392W, strain spt3, stronger effect = lower value",0.979 (inactive)
same,normalized growth,"locus YDR502C, strain sam2, stronger effect = lower value",0.983 (inactive)
same,normalized growth,"locus YEL003W, strain gim4, stronger effect = lower value",1.01 (inactive)
same,normalized growth,"locus YEL037C, strain rad23, stronger effect = lower value",1.02 (inactive)
same,normalized growth,"locus YEL061C, strain CIN8 (second series), stronger effect = lower value",1.02 (inactive)
same,normalized growth,"locus YEL061C, strain CIN8, stronger effect = lower value",0.987 (inactive)
same,normalized growth,"locus YER015W, strain faa2, stronger effect = lower value",0.997 (inactive)
same,normalized growth,"locus YER016W, strain bim1, stronger effect = lower value",0.989 (inactive)
same,normalized growth,"locus YER110C, stronger effect = lower value",0.994 (inactive)
same,normalized growth,"locus YER111C, strain swi4, stronger effect = lower value",1.02 (inactive)
same,normalized growth,"locus YER155C, strain BEM2 (second series), stronger effect = lower value",1 (inactive)
same,normalized growth,"locus YER155C, strain BEM2, stronger effect = lower value",1.02 (inactive)
same,normalized growth,"locus YER167W, strain BCK2, stronger effect = lower value",0.994 (inactive)
same,normalized growth,"locus YFR010W, strain ubp6, stronger effect = lower value",1.02 (inactive)
same,normalized growth,"locus YGL078C, strain dbp3, stronger effect = lower value",0.975 (inactive)
same,normalized growth,"locus YGL086W, strain mad1, stronger effect = lower value",1.01 (inactive)
same,normalized growth,"locus YGL167C, strain pmr1, stronger effect = lower value",1.01 (inactive)
same,normalized growth,"locus YGL173C, strain kem1, stronger effect = lower value",1.02 (inactive)
same,normalized growth,"locus YGL227W, strain vid30, stronger effect = lower value",1.03 (inactive)
same,normalized growth,"locus YGL240W, strain doc1, stronger effect = lower value",1.1 (inactive)
same,normalized growth,"locus YGL248W, strain PDE1, stronger effect = lower value",1 (inactive)
same,normalized growth,"locus YGL253W, strain hxk2, stronger effect = lower value",1.01 (inactive)
same,normalized growth,"locus YGR135W, strain pre9, stronger effect = lower value",0.974 (inactive)
same,normalized growth,"locus YGR252W, strain gcn5, stronger effect = lower value",1.06 (inactive)
same,normalized growth,"locus YHR013C, strain ard1, stronger effect = lower value",0.861 (inactive)
same,normalized growth,"locus YHR027C, strain rpn1, stronger effect = lower value",0.994 (inactive)
same,normalized growth,"locus YHR030C, strain SLT2, stronger effect = lower value",0.993 (inactive) and 0.435 (active)
same,normalized growth,"locus YHR079C, strain IRE1 (second series), stronger effect = lower value",0.988 (inactive)
same,normalized growth,"locus YHR079C, strain IRE1, stronger effect = lower value",0.831 (active)
same,normalized growth,"locus YHR094C, strain hxt1, stronger effect = lower value",1 (inactive)
same,normalized growth,"locus YHR129C, strain ARP1, stronger effect = lower value",0.99 (inactive)
same,normalized growth,"locus YHR142W, strain chs7, stronger effect = lower value",1.01 (inactive)
same,normalized growth,"locus YHR200W, strain rpn10, stronger effect = lower value",0.988 (inactive)
same,normalized growth,"locus YIL066C, strain RNR3, stronger effect = lower value",0.984 (inactive)
same,normalized growth,"locus YIL073C, strain SPO22, stronger effect = lower value",0.801 (inactive)
same,normalized growth,"locus YIL125W, strain kgd1, stronger effect = lower value",0.992 (inactive)
same,normalized growth,"locus YIR030C, strain dcg1, stronger effect = lower value",1 (inactive)
same,normalized growth,"locus YJL092W, strain hpr5, stronger effect = lower value",1.02 (inactive)
same,normalized growth,"locus YJL095W, strain BCK1 (second series), stronger effect = lower value",1.02 (inactive)
same,normalized growth,"locus YJL095W, strain BCK1, stronger effect = lower value",0.882 (inactive) and 0.512 (active)
same,normalized growth,"locus YJL115W, strain asf1, stronger effect = lower value",1.04 (inactive)
same,normalized growth,"locus YJL129C, strain trk1, stronger effect = lower value",0.901 (inactive)
same,normalized growth,"locus YJL134W, strain LCB3, stronger effect = lower value",0.984 (inactive)
same,normalized growth,"locus YJL154C, strain vps35, stronger effect = lower value",1.02 (inactive)
same,normalized growth,"locus YJL164C, strain tpk1, stronger effect = lower value",1.01 (inactive)
same,normalized growth,"locus YJL166W, strain qcr8, stronger effect = lower value",1.02 (inactive)
same,normalized growth,"locus YJL168C, strain set2, stronger effect = lower value",0.997 (inactive)
same,normalized growth,"locus YJL187C, strain SWE1 (second series), stronger effect = lower value",0.99 (inactive)
same,normalized growth,"locus YJL187C, strain SWE1, stronger effect = lower value",1.01 (inactive)
same,normalized growth,"locus YJR043C, strain POL32, stronger effect = lower value",0.977 (inactive)
